# Sm TGR inh – inhibitors of Schistosoma mansoni thioredoxin glutathione reductase | AID 485364 | Potency, µM (titrated, usually from 114 µM), inactives show top-dose activity change, negative = inhibition, usual class: inhibitors | purified TGR, DTNB reduction, TNB absorbance 405 nm | Q962Y6 | 360,000 tested, 3% active; further: potency means the concentration at half of the fitted maximal effect; on the % scale 0 is the no-effect control and ±100 the full control effect; nearly all actives have a fitted effect of over 60% in size
#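 TGR 20 nM + NADPH 100 uM (dispensed conc.), cpd preinc 15 min RT; start with NADPH (500 uM addition) then DTNB (15 mM addition). Kinetic TNB absorbance, 405 nm filter. Four-parameter Hill fit across titration.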
# Pf growth 48h – inhibits P. falciparum growth in the first generation, 48 h. 310,000 tested, 5.9% active. P. falciparum luciferase growth in erythrocytes, 48 h. Potency, µM (top dose mostly 28.7 µM), for inactives: top-dose activity change, negative = inhibition, usual class: inhibitors; further: potency means the concentration at half of the fitted maximal effect; on the % scale 0 is the no-effect control and ±100 the full control effect
#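 Luciferase-expressing parasites in RBCs, 2% Hct / 0.1% parasitemia final; RPMI 1640 + 0.5% Albumax; 37 C, 5% CO2, one generation; luminescence read-out, lower signal = inhibition.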
# HCMV antiviral – human cytomegalovirus inhibition; HFF cells, HCMV-luciferase reporter, 72 h; stronger effect = lower value; activity change, negative = inhibition, % at 57.5 µM; 410,000 tested, 4.5% active; in the data active means activity change below about -60%; inconclusive means no clear call, values can overlap the other calls; inactive means above about -39%; further: on the % scale 0 is the no-effect control and ±100 the full control effect
#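 Two-dose cell screen: HFF monolayers treated with compounds and infected with luciferase-expressing HCMV at 1 PFU/cell, 72 h at 37C, then lysed for luciferase measurement.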
# Pf growth 96h – inhibits malaria parasite growth, 96 h; 320,000 tested, 6.9% active; Potency, µM (series often up to 28.7 µM), inactives show top-dose activity change, negative = inhibition, usual class: inhibitors; AID 504834; P. falciparum luciferase reporter growth, 96 h; further: potency means the concentration at half of the fitted maximal effect; on the % scale 0 is the no-effect control and ±100 the full control effect
#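 Parasite growth measured via integrated firefly luciferase reporter in P. falciparum. Infected erythrocytes at 2% hematocrit, 0.05% parasitemia final were treated 96 hours at 37 C under 5% CO2, and luminescence was read.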
# SARS PLP yeast – SARS-CoV PLP inhibition in yeast; S. cerevisiae expressing SARS-CoV PLpro, growth rescue; 330,000 tested, 0.19% active; AID 485353; Potency, µM (series often up to 32.9 µM), for inactives: at the top dose activity, positive = growth rescue, hits mostly activators; calls by dose curve; further: potency means the concentration at half of the fitted maximal effect; 0% is about no effect; nearly all actives have a fitted effect of over 55% in size
# HCV inhibitor – inhibitors of hepatitis C virus infection | AID 651820 | Potency, µM (series often up to 41.8 µM), for the others: top-dose activity change, negative = inhibition, usual class: inhibitors | 340,000 tested, 3.4% active | Huh7.5.1 HCVcc-Cre infection, luciferase reporter, 44 h; further: potency means the concentration at half of the fitted maximal effect; on the % scale 0 is the no-effect control and ±100 the full control effect
#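 Luciferase read-out (15 sec integration) after a 15 min room-temperature substrate step quantifies HCVcc-Cre infection. Cells, 1,000 per well, had compound added 4 h post-plating, then virus at ~0.5 moi, and were cultured 44 h.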
# An asterisk follows results filed as active; u = inconclusive; x = not tested or not shown; [ ] = another dose, or the depositor's remark. Shown are actives, neighbours in structure and some others; about 15% of the full set was active somewhere. Unless noted, the call rests on the fitted dose curve; in most records, active means well fitted curve in the direction sought with a large enough effect; inconclusive means small, poorly fitted or top-dose-only effect, or another doubt; inactive means no such curve, though single readings can be large; an effect the other way counts as inactive or inconclusive.
SMILES,Sm TGR inh,Pf growth 48h,HCMV antiviral,Pf growth 96h,SARS PLP yeast,HCV inhibitor
COc1ccc(CC(=O)Nc2ccc(/C(C)=N\NC(=O)c3ccc(Br)o3)cc2)cc1,0%,-26%,43,u,-7%,-21%
CCN(CC)S(=O)(=O)c1ccc(N2CCOCC2)c(NS(=O)(=O)c2ccc(C)cc2)c1,-3%,u,u,5.9µM*,8%,0%
O=C(NCCCN1CCCC1)c1ccc2c(c1)N(Cc1ccc(F)cc1)C(=O)c1ccccc1S2=O (stereo unspecified),-25%,u,u,-1%,21%,u
CC(=O)Nc1ccc(C(=O)OCC(=O)c2cccc([N+](=O)[O-])c2)cc1,-1%,16%,u,1%,-9%,-1%
NS(=O)(=O)c1cc2c(cc1Cl)N[C@@H](CC1CCCC1)NS2(=O)=O,x,3%[12.8 µM],x,5%[12.8 µM],x,x
CCOC(=O)c1c(C)[nH]c(C=C2C(=O)CCCC2=O)c1O,u,2%,7,u,4%,-5%
O=C(O)C1CCC(Cn2c(SCc3cc(=O)n4cc(Cl)ccc4n3)nc3ccsc3c2=O)CC1 (stereo unspecified),-25%,-13%,20,-26%,0%,14%
C=CCSC(=C(C#N)C#N)c1cc2c([nH]1)CCCC2,-34%,u,-20,x,-29%,13µM*
CC(C(=O)O)n1cc(C#N)c(=O)[nH]c1=O (stereo unspecified),x,x,-11,x,x,15%
O=C1COc2ccc(C(=O)COC(=O)c3cnc(Cl)c(Cl)c3)cc2N1,-7%,-6%,0,36%,-6%,23%
COc1ccc(CN2C(=O)c3ccccc3C2c2nnnn2-c2ccc3c(c2)OCCO3)cc1OC (stereo unspecified),x,x,-5,x,x,x
Cc1ccc(C)c(-c2nnc(NC(=O)CCS(=O)(=O)c3ccc(F)cc3)o2)c1,-10%,11%,-9,-1%,-1%,13%
Oc1ccccc1Nc1nc(NCC2CCCO2)c2ccccc2n1 (stereo unspecified),-1%,2.3µM*,-12,u,0%,u
C[C@H](CO)N1C[C@H](C)[C@@H](CN(C)C(=O)Nc2ccc(C(F)(F)F)cc2)Oc2c(NS(=O)(=O)c3ccc(F)cc3)cccc2C1=O,x,x,9,x,-6%,48%
O=C(CCCN1C(=O)c2cccc3cccc(c23)C1=O)NCc1ccco1,0%,-12%,-89*,128%,0%,-17%
Cc1ccc(-c2nnc(Nc3cccc(O)c3)c3ccccc23)cc1S(=O)(=O)N1CCOCC1,7%,x,-61*,x,x,x
CN(C1CCCC1)C1CCN(C(=O)CNC(=O)/C=C/c2ccccc2)CC1,6%,4%,u,u,-5%,20%
NS(=O)(=O)c1cccc(NC(=O)C2CC(=O)N(Cc3ccco3)C2)c1 (stereo unspecified),50µM*,12%,36,19%,-2%,-2%
O=C(Nc1ccc(S(=O)(=O)Nc2ncccn2)cc1)c1cccc(Cl)c1,4%,x,14,x,x,x
COc1cc(SC)ccc1C(=O)NC(C)C,27%,2%,-12,4%,2%,-14%
Cc1ccc(C(C)C)cc1NC(=O)Nc1ccc([N+](=O)[O-])cc1,10%,4.1µM*,-102*,3.3µM*,-12%,13µM*
Cc1ccc(C(c2c(O)nc3n(c2=O)CCS3)c2c(O)nc3n(c2=O)CCS3)cc1,2.8µM*,-4%,0,-24%,25%,1%
Cn1c2c(c(=O)n(C)c1=O)CN(CC1CCCO1)CN2 (stereo unspecified),16%,-7%,69,x,-1%,13%
Cn1c(=O)c2c(nc(NCC(O)CO)n2CCc2ccccc2)n(C)c1=O (stereo unspecified),7%,-2%,31,u,0%,7%
COc1ccc(-c2csc(NC(=O)C3CC(=O)N(Cc4ccco4)C3)n2)cc1 (stereo unspecified),35µM*,u,-5,u,-1%,u
SMILES,Sm TGR inh,Pf growth 48h,HCMV antiviral,Pf growth 96h,SARS PLP yeast,HCV inhibitor
Cc1ncc(CO)c(/C=N/NC(=O)c2ccc(O)cc2)c1O,-3%,2.1µM*,3,u,16%,-15%
CCN1CCN(Cc2c3ccccc3cc3ccccc23)CC1,-9%,u,7,0%,-2%,-10%
CCOC(=O)N1CCN(c2nc(N(c3ccccc3)c3ccccc3)nc(-n3ccnc3)n2)CC1,13%,u,u,u,0%,x
N#CCCSc1ccccc1NC(=O)c1ccc(S(=O)(=O)N2CCCC2)cc1,-19%,u,x,9%,-2%,x
CCCC(=O)N1CCN(c2ccc(NC(=O)c3sc4ccccc4c3Cl)cc2)CC1,6%,u,-2,4.7µM*,5%,0%
CCc1ccc(CN(Cc2ccco2)C(=O)COc2ccc(Cl)cc2C)cc1,0%,x,-39,x,x,x
O=C(COC(=O)Cc1ccc(Cl)c(Cl)c1)NCCc1ccccc1,x,x,-3,x,x,x
CCC1(CCC(C)C)SC(N)=NC1=O (stereo unspecified),x,x,-13,x,x,29%
COc1cc(C#Cc2c(-c3cncn3C)n(C)c3ccc(-c4ccc(OC)nc4)cc23)cc(OC)c1,-6%,u,-5,0.093µM*,1%,-33%
CN(C)c1ccc(N/C(=N\S(=O)(=O)c2cccs2)c2ccccc2)cc1,13%,9%,-68*,12%,3%,u
O=C(O)c1ccc(S(=O)(=O)c2ccc3c(c2)C(=O)N(NC(=O)c2ccccc2)C3=O)cc1,-10%,39%,-38,9%,-1%,16%
C=CCN1CC(COCCCC)Oc2ccc(Cl)cc2S1(=O)=O (stereo unspecified),x,x,-31,x,x,x
C#CCOCCOCCOCCNc1nc(N2CCN(C(=O)[C@H](CO)n3cc([C@@H](N)C(C)C)nn3)CC2)nc(N2CCN(C(=O)[C@H](CO)n3cc([C@@H](N)C(C)C)nn3)CC2)n1,x,x,-21,x,x,-7%[8.37 µM]
COCCN1C=C(C(=O)OC)C(c2cc3c(cc2Br)OCO3)C(C(=O)OC)=C1,5%,5.9µM*,x,u,7%,11%
CCc1cccc(OCC2Cn3c(nc4c3c(=O)n(C)c(=O)n4C)O2)c1 (stereo unspecified),-3%,16%,-10,u,5%,u
CC(C)[C@H](NS(=O)(=O)c1cccc(C(F)(F)F)c1)C(=O)OCC(=O)NC(=O)NCc1ccco1,x,x,5,x,-2%,11µM*
Cc1cc(OC(C)C(=O)NCCc2c[nH]c3ccccc23)c2c(C)cc(=O)oc2c1 (stereo unspecified),14%,1.5µM*,20,1.7µM*,1%,-24%
Cc1ccc(NC(=O)COCC(=O)Nc2ccc(F)cc2)cc1,3%,5%,-2,-9%,-1%,16%
